Screens (PubChem)
POLI inh = inhibitors of human DNA polymerase iota; Pol iota fluorescent replication assay, 10 min; Q9UNA4; 390,000 tested, 1% active; Potency, µM (highest dose often 115 µM), inactives show top-dose activity, negative = inhibition, hits mostly inhibitors; AID 588590; further: potency means the concentration at half of the fitted maximal effect
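Pol iota at 10 nM preincubated 15 min with compounds at room temperature; reaction started with fluorescent substrate, 50 nM final. Fluorescence read kinetically at 0 and 10 min; buffer-only wells as negative control.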
Pol kappa inh = inhibitors of human DNA polymerase kappa; Q9UBT6; purified Pol kappa, fluorescent DNA synthesis assay, 10 min; Potency, µM (doses to about 107 µM), for inactives: top-dose activity, negative = inhibition, hits mostly inhibitors; 400,000 tested, 0.53% active; AID 588579; further: potency means the concentration at half of the fitted maximal effect; on the % scale 0 is the no-effect control and ±100 the full control effect
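Pol kappa 10 nM + cpd, 15 min RT; start w/ substrate 50 nM final; fluorescence kinetic read, 0 and 10 min. Neg ctrl: buffer, no enzyme.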
POLB inh = inhibitors of human DNA polymerase beta; P06746; Potency, µM (titrated, usually from 114 µM), for the others: top-dose activity change, negative = inhibition, actives largely listed as inhibitors; 340,000 tested, 1.3% active; Pol beta primer extension/strand displacement, fluorescence kinetic; further: potency means the concentration at half of the fitted maximal effect; on the % scale 0 is the no-effect control and ±100 the full control effect
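Enzyme-only controls used 10 nM Pol beta; buffer lacking enzyme served as negative control. Compound preincubated 15 min, then 50 nM substrate added; 0 and 10 min reads at room temperature.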
WRN helicase inh = inhibitors of human WRN helicase. WRN helicase unwinding, fluorescent forked duplex, kinetic. Potency, µM (highest dose often 114 µM), for the others: top-dose activity change, negative = inhibition, usual class: inhibitors. 360,000 tested, 0.46% active. AID 651768; further: potency means the concentration at half of the fitted maximal effect; on the % scale 0 is the no-effect control and ±100 the full control effect; nearly all actives have a fitted effect of over 55% in size
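Primary qHTS, 1536-well format. 20 nM WRN + compound, 15 min RT; start with 100 nM forked fluorophore/quencher duplex, 2 mM ATP (final); kinetic read ex 525/em 598 nm.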
PI5P4K alpha inh = PI5P4K alpha (human) kinase inhibition | P48426 | PI5P4Kalpha enzyme, ADP-Glo luminescence, 60 min; hits give low values | max response, % | 330,000 tested, 1.2% active; active means max response of -50% or lower; inconclusive means between -30% and -50%; inactive means -30% or higher; further: value at the top dose of about 77 µM; on the % scale 0 is the no-effect control and ±100 the full control effect
Target sequence (P48426 whole entry, looked up): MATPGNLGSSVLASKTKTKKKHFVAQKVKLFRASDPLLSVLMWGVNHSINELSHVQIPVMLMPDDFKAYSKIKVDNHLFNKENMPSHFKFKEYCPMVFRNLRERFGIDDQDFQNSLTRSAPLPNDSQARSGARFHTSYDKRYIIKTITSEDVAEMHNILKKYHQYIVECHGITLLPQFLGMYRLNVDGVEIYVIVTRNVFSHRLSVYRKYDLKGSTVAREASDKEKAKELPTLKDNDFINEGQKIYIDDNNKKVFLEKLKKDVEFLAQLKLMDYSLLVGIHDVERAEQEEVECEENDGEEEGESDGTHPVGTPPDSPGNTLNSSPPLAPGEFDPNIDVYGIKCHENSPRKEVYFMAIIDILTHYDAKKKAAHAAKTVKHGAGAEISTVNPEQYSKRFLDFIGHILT
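Quantitative HTS of the MLSMR library against PI5P4Kalpha with substrate. ATP added last at 5 microM final; room temperature, 60 minutes. Remaining ATP depleted, ADP converted and read as luminescence.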
POLH inh = DNA polymerase eta (human) inhibition | Q9Y253 | recombinant Pol eta, fluorescent DNA replication assay | Potency, µM (top dose mostly 114 µM), for the others: top-dose activity change, negative = inhibition, usual class: inhibitors | 390,000 tested, 1.2% active | AID 588591; further: potency means the concentration at half of the fitted maximal effect; on the % scale 0 is the no-effect control and ±100 the full control effect
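Pol eta (10 nM) was preincubated with compounds for 15 min at room temperature, after which fluorescent replication substrate (50 nM final) was added to start the reaction. Fluorescence was read kinetically at 0 and 10 min.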
Starred values were filed as active, the others as inactive; [ ] = remark or other dose. An excerpt weighted towards active compounds, which were near 2.8% of everything screened. Unless noted, the call rests on the fitted dose curve; in most records, active means well fitted curve in the direction sought with a large enough effect; inconclusive means small, poorly fitted or top-dose-only effect, or another doubt; inactive means no such curve, though single readings can be large; an effect the other way counts as inactive or inconclusive.

Results for CCC(CO)n1c(SCc2cc([N+](=O)[O-])cc3c2OCOC3)nc2ccccc2c1=O (stereo unspecified) ?
POLI inh: 10%; Pol kappa inh: -15%; POLB inh: 3%; WRN helicase inh: -5%[57.1 µM]; PI5P4K alpha inh: 1; POLH inh: -11%

How did Cc1c(NC(=O)c2ccc3c(c2)C(=O)N(Cc2ccco2)C3=O)cccc1C(=O)O do in these assays?
POLI inh: inconclusive; Pol kappa inh: inconclusive; POLB inh: inconclusive; WRN helicase inh: -13%[11.6 µM]; PI5P4K alpha inh: -12; POLH inh: 32µM*

Results for CCCNC(=O)c1nnsc1S(=O)c1ccc(Cl)cc1 (stereo unspecified) ?
POLI inh: 49%; Pol kappa inh: -11%; POLB inh: -3%; WRN helicase inh: 20µM*; PI5P4K alpha inh: inconclusive; POLH inh: 2%

How did CCN1/C(=C/C=C/C=C/c2sc3ccccc3[n+]2CC)Sc2ccccc21 do in these assays?
POLI inh: 18µM*; Pol kappa inh: 32µM*; POLB inh: 16µM*

Results for O=C(Nc1cccc(-c2nc3cc(Cl)ccc3o2)c1)c1ccc(F)cc1 ?
POLI inh: 8%; Pol kappa inh: -24%[60.1 µM]; POLB inh: 2%; POLH inh: -2%

Results for O=C(CCc1nc2sc3c(c2c(=O)[nH]1)CCCC3)Nc1ccccc1Cl ?
POLI inh: 45µM*; Pol kappa inh: inconclusive; WRN helicase inh: inconclusive; PI5P4K alpha inh: inconclusive; POLH inh: inconclusive

What do the screens show for `CC1(C(=O)NS(=O)(=O)c2ccc(F)cc2F)CCN1C(=O)C1CCCCC1` (stereo unspecified)?
WRN helicase inh: -4%; PI5P4K alpha inh: 4

How did O=c1c2ccccc2sn1-c1ccccc1 do in these assays?
POLI inh: inconclusive; Pol kappa inh: -13%; POLB inh: 1%; WRN helicase inh: 50µM*; PI5P4K alpha inh: -96*; POLH inh: -9%

Results for Cc1ccc(S(=O)(=O)N2CC=C(c3c(C)n(CC(=O)N4CCCC4)c4ccccc34)CC2)cc1C ?
POLI inh: 79µM*; Pol kappa inh: -15%; POLB inh: -2%; POLH inh: -14%

What do the screens show for `CCOC(=O)CSc1n[nH]c(=S)s1`?
POLI inh: -9%; Pol kappa inh: 0%; POLB inh: 0%; WRN helicase inh: -16%; PI5P4K alpha inh: inconclusive; POLH inh: 2%

Results for Nc1nccnc1C(=O)OCC(=O)NCCc1ccc(S(N)(=O)=O)cc1 ?
POLI inh: 22µM*; Pol kappa inh: -21%; WRN helicase inh: -3%[11.6 µM]; PI5P4K alpha inh: -19; POLH inh: inconclusive

How did O=S(=O)(Nc1nc(-c2sccc2Cl)cs1)c1cc(Cl)ccc1Cl do in these assays?
POLI inh: inconclusive; Pol kappa inh: -19%; POLB inh: 32µM*; WRN helicase inh: inconclusive; PI5P4K alpha inh: -50*; POLH inh: inconclusive

What do the screens show for `O=C(O)c1ccc2c(ccc3nn(-c4ccc(/C=C/c5ccc(-n6nc7ccc8cc(C(=O)O)ccc8c7n6)cc5[S+](=O)([O-])[O-])c([S+](=O)([O-])[O-])c4)nc32)c1`?
POLI inh: inconclusive; Pol kappa inh: 1.8µM*

How did C[C@H](CO)N1C[C@H](C)[C@H](CN(C)Cc2cccc(F)c2)Oc2ncc(Br)cc2C1=O do in these assays?
WRN helicase inh: 0%; PI5P4K alpha inh: 7; POLH inh: -12%

How did Cc1ccc(CNC(=O)COC(=O)c2ccc(S(=O)(=O)NCc3ccco3)cc2)cc1 do in these assays?
POLI inh: 24%; Pol kappa inh: -6%; WRN helicase inh: -4%; PI5P4K alpha inh: -2; POLH inh: -16%

What do the screens show for `CC(=O)Nc1ccc(NC(=O)Cn2cc3c(n2)CCCCC3)cc1`?
POLI inh: 13%; Pol kappa inh: 4%; POLB inh: 23%; POLH inh: -11%

Results for O=C(O)COc1ccccc1/C=N/NC(=O)c1ccncc1 ?
Pol kappa inh: 0%[19.4 µM]

How did Cc1ccc(C(=O)Nc2nnc(S(=O)(=O)N(C)Cc3ccc(F)cc3)s2)cc1 do in these assays?
POLI inh: 24%; Pol kappa inh: 4%; POLB inh: 5%; POLH inh: -4%

Results for CC(C)(C)c1csc(NC(=O)Cc2cccs2)n1 ?
POLI inh: 72%; Pol kappa inh: -16%; POLB inh: 22µM*; WRN helicase inh: -14%; PI5P4K alpha inh: inconclusive; POLH inh: -28%

How did Cc1ccc2c(CC(=O)Nc3sccc3C(N)=O)coc2c1 do in these assays?
POLI inh: 79µM*; Pol kappa inh: -29%; POLB inh: 2%; WRN helicase inh: -9%[57.1 µM]; PI5P4K alpha inh: -7; POLH inh: inconclusive

Results for CN(C)c1cccc(F)c1C(=O)NC(=O)Nc1ccc(Cl)cc1 ?
POLI inh: 7%; Pol kappa inh: -12%; WRN helicase inh: -1%; PI5P4K alpha inh: 5; POLH inh: -8%

How did Cc1cc(=O)[nH]c2c(N=Nc3ccc(O)cc3)c(N)nn12 do in these assays?
POLI inh: inconclusive; Pol kappa inh: 89µM*; POLB inh: 2%; WRN helicase inh: inconclusive; PI5P4K alpha inh: -21; POLH inh: -18%

How did CN(c1ccc(C(=O)COC(=O)C2CC2)cc1)S(C)(=O)=O do in these assays?
POLI inh: 11%; Pol kappa inh: -7%; WRN helicase inh: -7%; PI5P4K alpha inh: 5; POLH inh: -15%

How did Cc1c(Cl)cccc1NC(=S)N1CCN(C(=O)c2ccco2)CC1 do in these assays?
POLI inh: 18%; Pol kappa inh: 3%; POLB inh: 79µM*; WRN helicase inh: -31%; PI5P4K alpha inh: -3; POLH inh: -3%

How did CC1CCCN(C(=S)SCC(=O)O)C1 (stereo unspecified) do in these assays?
POLI inh: 1%; Pol kappa inh: -13%; POLB inh: 20%; WRN helicase inh: -2%; PI5P4K alpha inh: 2; POLH inh: -10%

How did CCN(c1ccc(OC)cc1)S(=O)(=O)c1nnc(NC(=O)COc2ccc(C)cc2)s1 do in these assays?
POLI inh: -6%; Pol kappa inh: -16%; POLB inh: 7.9µM*; WRN helicase inh: -5%; PI5P4K alpha inh: -24; POLH inh: -2%

Results for CC(=O)c1ccc2c(c1)C1C=CCC1C(c1ccc(S(=O)(=O)N3CCOCC3)cc1)N2 (stereo unspecified) ?
POLI inh: 4%; Pol kappa inh: -25%; POLB inh: -1%; WRN helicase inh: inconclusive; PI5P4K alpha inh: -65*; POLH inh: inconclusive

What do the screens show for `CC(C)C1Nc2ccc(S(N)(=O)=O)cc2C2C=CCC21` (stereo unspecified)?
POLI inh: inconclusive; Pol kappa inh: -11%; POLB inh: -5%; WRN helicase inh: 0%; PI5P4K alpha inh: inconclusive; POLH inh: 10%
